DSG3 Ab inh: human desmoglein-3 autoantibody binding inhibition. DSG3-coupled beads, scFv-anti-DSG3-GFP binding, flow cytometry; stronger effect = lower value. binding (percent of control), % at 10 µM. 0.48% of 310,000 active. AID 588358;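 active = binding more than 3 SD below its plate's average and above zero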;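 note: hits lower antibody fragment binding to DSG3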
ATG4B inh: inhibitors of human ATG4B cysteine protease. ATG4B cleavage of LC3-PLA2, NBD-HPC fluorescence, 1 h. inhibition, % at 8.33 µM. 0.51% of 340,000 active; in the data active = inhibition above about 40%
Target sequence (Q9Y4P1 whole entry, looked up): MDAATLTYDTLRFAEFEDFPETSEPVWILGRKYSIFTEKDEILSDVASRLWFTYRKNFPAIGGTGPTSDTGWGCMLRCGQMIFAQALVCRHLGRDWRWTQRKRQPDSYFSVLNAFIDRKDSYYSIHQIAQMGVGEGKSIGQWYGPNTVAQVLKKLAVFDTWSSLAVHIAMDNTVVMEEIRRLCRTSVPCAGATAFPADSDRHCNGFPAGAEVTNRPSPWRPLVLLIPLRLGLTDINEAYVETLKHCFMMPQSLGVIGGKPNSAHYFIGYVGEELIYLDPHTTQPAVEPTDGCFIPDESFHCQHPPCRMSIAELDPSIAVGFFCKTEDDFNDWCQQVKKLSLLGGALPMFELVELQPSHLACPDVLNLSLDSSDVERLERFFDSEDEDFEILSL
CaV13 ICDI inh: Disruptors of the CACNA1D IQ motif to Ca2+-dependent inactivation inhibitor domain association, primary screening, Förster resonance energy transfer in intact living …; AID 743397; 0.098% of 340,000 active; inhibition, % at 12.3 µM; HEK cells, CFP/YFP FRET ICDI-IQ, plate reader, 10 min; percent FRET-ratio fall versus neutral wells;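 active = mean replicate inhibition of at least 30% and at least 1% of replicates passing that level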;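 note: 0% = median of the neutral control wells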
Vif inh: inhibitors of HIV Vif; 0.35% of 340,000 active; AID 602346; HEK293T cells, Vif self-association by quenched fluorescence, imaging, 24 h; inhibition, % at 7.49 µM; in the data active = inhibition above about 50%, passing the limit was not always enough
Glyco luc inh: N-linked glycosylation inhibition; D54 ERlucT glycosylation luciferase reporter, 24 h; percent of 100 nM tunicamycin response; reporter increase, % at 12.5 µM; 0.23% of 360,000 active;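 active = mean luciferase reporter signal, scaled so untreated is 0 and the glycosylation-blocking control 100, at or above a set limit in every replicate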;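 note: luciferase carries N-glycosylation sites so blocking glycosylation raises the light; 0% = median of neutral control wells and 100% = median of 100 nM tunicamycin wells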
NSD2 HMT inh: blocks human histone methyltransferase NSD2; O96028; NSD2 peptide methylation, AlphaScreen, 120 min; inhibition, % at 12.5 µM; 0.54% of 310,000 active; AID 743445; in the data active = inhibition above about 50%
* hit, by the source's call; nt = no result shown; + = active, no number. Hits are enriched below; roughly 1.9% of the tested compounds scored in any of these assays.

SMILES | DSG3 Ab inh | ATG4B inh | CaV13 ICDI inh | Vif inh | Glyco luc inh | NSD2 HMT inh
Cc1ccc(S(=O)(=O)N2CCN(CC(=O)Nc3ccc([N+](=O)[O-])cc3)CC2)cc1C | 87.0 | -14.6 | -1.3 | 0.2 | -1.4 | -1.2
CCOC(=O)C1(CCOc2ccccc2)CCN(CC(O)CO)CC1 (stereo not drawn) | 89.9* | 2.3 | -3.4 | -2.0 | 0.1 | -1.5
O=[N+]([O-])c1ccccc1S(=O)(=O)N1CCN(Cc2ccccc2)CC1 | 110.7 | 3.2 | -20.3 | -1.7 | -0.8 | 1.4
O=C(NC(=C(Cl)Cl)S(=O)(=O)c1ccc(Cl)cc1)c1ccccc1 | 92.6 | -10.0 | -10.5 | 2.4 | 58.7* | 5.0
COc1cccc(NC(=S)N2CCn3c(nc4ccccc43)C2)c1 | 86.2 | 4.0 | 1.3 | 12.7 | -0.5 | -1.1
Cc1ccc(NC(=O)c2ccc(F)cc2)cc1S(=O)(=O)N1CCCCCC1 | 90.8 | -4.8 | -2.5 | -16.0 | -7.1 | -0.2
CCN(Cc1ccncc1)C(=O)c1ccc(C)o1 | nt | -5.1 | nt | -3.1 | 1.2 | 10.4
COc1ccccc1NC(=O)Cn1nnc(-c2ccccc2NC(=O)c2cc3ccccc3oc2=O)n1 | 9.0* | 5.3 | -8.7 | -5.0 | -4.6 | nt
Cn1ncc(Cl)c1C(=O)N/N=C/c1cc2c(cc1[N+](=O)[O-])OCO2 | 70.6* | 0.6 | 8.8 | -3.3 | 1.1 | -1.0
COc1ccc(Cl)cc1C(=O)Nc1cccnc1 | 103.6 | -0.7 | -0.5 | 53.4* | 3.2 | -0.4
COc1cc(C(=O)Nc2cc3c(cc2N2CCCCC2)n(C)c(=O)n3C)cc(OC)c1OC | 114.8 | -11.2 | -6.8 | -16.2 | 42.5* | 3.4
CCOC(=O)c1c(C)[nH]c(C(=O)COC(=O)/C=C/c2cccc(OC)c2OC)c1C | 127.5 | 4.0 | -3.1 | 1.7 | -0.6 | 2.2
CC(C)Cc1cc(C(=O)Nc2cc(Cl)ccc2Cl)no1 | -39.0* | 2.0 | -3.6 | -1.4 | 0.3 | nt
COc1ccccc1NC1=C(N2CCCCC2)C(=O)c2ccccc2C1=O | 107.5 | -2.4 | nt | 0.7 | -16.8 | 93.2*
C=CCn1c(SCC(=O)N2CCOCC2)nc2c([nH]c3ccccc32)c1=O | 112.7 | 8.2 | -8.6 | -3.6 | 3.1 | 3.4
O=C(COC(=O)c1cc(Br)ccc1O)NNC(=O)c1ccc(Cl)cc1 | 100.7 | 4.2 | -7.0 | 10.9 | 4.5 | 3.7
CC(=O)c1sc(NC(=O)COc2ccc(Br)cc2)nc1C | 96.9 | -7.1 | 5.5 | -4.3 | 5.0 | 0.5
COc1ccc(S(=O)(=O)N(C)C[C@@H]2Oc3cc(C#CC4CCCCC4)ccc3S(=O)(=O)N([C@@H](C)CO)C[C@@H]2C)cc1 | nt | nt | -6.3 | -23.5 | -7.3 | nt
O=C(CN1C(=O)NC(Cc2ccccc2)C1=O)Nc1ccccc1F (stereo not drawn) | 102.2 | 0.5 | -4.4 | 0.6 | -2.8 | -1.8
COC(=O)CCC(=O)Nc1ccc(N=Nc2ccccc2)cc1 | -10.6* | 9.6 | 2.3 | 12.0 | -3.6 | 1.5
CCn1c(C(C#N)/C(=N\S(=O)(=O)c2cccs2)c2ccccc2)nc2ccccc21 (stereo not drawn) | 73.9* | -16.2 | -5.1 | 2.2 | -1.5 | -3.0
CCN1CCN(C(=O)c2ccc(CS(=O)Cc3ccc(C)cc3)o2)CC1 (stereo not drawn) | 73.8* | -4.7 | -2.8 | -2.6 | -0.2 | 4.4
O=C(Cn1nnc(-c2ccccc2)n1)OCc1ccccc1 | 99.3 | -9.3 | -4.2 | -4.2 | 0.3 | -2.7
O=C1NN(c2ccccc2)C(=O)/C1=C/c1ccc(-c2ccc(C(=O)O)cc2)o1 | 97.5 | 9.9 | -16.1 | 3.4 | 0.4 | 43.3
Clc1ccc2nc(CSc3nnc(-c4c[nH]c5ccccc45)o3)cn2c1 | 42.5* | 3.7 | -5.8 | -3.6 | 1.4 | 0.6
SMILES | DSG3 Ab inh | ATG4B inh | CaV13 ICDI inh | Vif inh | Glyco luc inh | NSD2 HMT inh
CSc1ccc(Cl)c(C(=O)N2CCOc3ccccc32)c1 | 103.4 | 3.3 | 51.6* | -5.9 | -2.3 | -1.1
Cc1c(NC(=O)C2(c3ccccc3)CCOCC2)c(=O)n(-c2ccccc2)n1C | 104.7 | 4.1 | -4.1 | -22.3 | 0.9 | 2.0
Cc1ccc(NC(=O)NCc2ccc3[nH]c(C)cc3c2)cc1 | 86.6* | -3.5 | -5.5 | nt | -11.5 | -1.5
COc1ccc(-n2ccc(=O)c(C(=O)Nc3ccc(S(=O)(=O)Nc4nccs4)cc3)n2)cc1 | 49.0* | 0.0 | -7.2 | 0.1 | 0.1 | -2.5
Cc1cc(C)c(S(=O)(=O)Nc2ccc3c4c(cccc24)CC3)c(C)c1 | 122.8 | 10.6 | -4.9 | 56.8* | 5.5 | 7.6
CNC(=O)c1ccc(N(Cc2ccccc2C)S(C)(=O)=O)cc1 | 121.6 | 0.7 | -3.0 | 0.8 | 0.8 | 0.4
COCCn1c(SCC(=O)Nc2cccnc2Cl)nc2cc(Cl)ccc2c1=O | nt | 6.9 | -16.9 | -0.6 | 1.4 | 14.7
O=C(CNC(=O)N1CC(=O)Nc2ccccc21)NCCc1ccc(Cl)cc1 | 120.0 | 2.7 | -7.4 | -20.0 | 9.7 | 28.3
CC(=O)NC(=S)Nc1ccccc1F | 104.7 | 2.3 | -6.4 | 58.4* | -0.6 | -4.8
O=C(c1cc2cc3ccc(Cl)cc3nc2o1)N1CCN(Cc2ccc3c(c2)OCO3)CC1 | 59.3* | -4.1 | -6.5 | 4.8 | -0.2 | 36.3
COc1ccc(N2CCN(C(=O)COC(=O)/C=C/c3ccc(OC(F)F)cc3)CC2)cc1 | 89.8* | -3.9 | -5.7 | 0.9 | 2.0 | -0.8
CCOC(=O)c1nn(-c2ccccc2)c(-c2ccccc2)c1C(=O)c1ccccc1 | 88.7 | -3.0 | -7.6 | 5.6 | -3.1 | -0.1
CCOc1ncccc1C(=O)OCc1nnc(-c2ccccc2)o1 | 115.6 | 4.1 | -4.8 | -4.1 | 0.8 | -5.1
Cc1ccc(C(=O)Nc2cc(S(=O)(=O)N3CCOCC3)ccc2N2CCCC2)cc1 | 105.0 | -0.9 | -2.7 | -0.2 | 45.2* | -0.8
COc1cc(Sc2ccc(C)cc2)c(OC)cc1N | 80.1* | -1.9 | -9.4 | 7.4 | -0.8 | nt
O=C(c1ccccc1)c1cccs1 | 102.7 | 1.5 | -3.5 | -2.7 | 1.6 | -2.8
COc1ccc(/C=N/NC(=S)NCC2CCCO2)cc1 (stereo not drawn) | 108.9 | -4.8 | -4.8 | 0.7 | -0.2 | 1.3
O=C(CSc1nc2c(c(=O)n1-c1ccc(Br)cc1)SCC2)Nc1nccs1 | nt | 57.2* | -1.6 | -8.0 | 8.2 | 1.2
CC(C)[C@H](NC(=O)c1ccccc1F)C(=O)Nc1ccc2c(c1)OCO2 | nt | -5.6 | -2.1 | -3.6 | -0.2 | -0.2
Cc1cccc(C)c1OCC(=O)N1CC2(C)CC1CC(C)(C)C2 (stereo not drawn) | 99.2 | -7.4 | -3.7 | -7.7 | 0.8 | 0.2
CCCCN(C=O)c1c(CC)nc2c(OCCC)cccn12 | nt | nt | -4.4 | -3.2 | 0.3 | 0.2
CCC(C)n1c(=N)c(C#N)cc2c(=O)n3cc(C)ccc3nc21 (stereo not drawn) | 101.8 | -2.7 | 57.1* | -1.2 | 1.2 | 1.7

Source: PubChem BioAssay (several laboratories)
